Measurements: PubChem BioAssay (NCATS)
Records with an inconclusive call do not appear. Where a call stands in place of a potency, no number is given. Active and inactive are the calls of the source. The call rests on the fitted dose curve; in most records, active means well fitted curve in the direction sought with a large enough effect; inconclusive means small, poorly fitted or top-dose-only effect, or another doubt; inactive means no such curve, though single readings can be large; an effect the other way counts as inactive or inconclusive.

Key:
[1] = qHTS of pediatric cancer cell lines to identify multiple opportunities for drug repurposing: Primary screen for BT-37 cells (AID 1347094); further: potency means the concentration at half of the fitted maximal effect
Outline: (§1)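 Viability was measured as metabolically active cells after 48 hours of treatment, read by CellTiter-Glo luminescence. Compounds were tested at multiple final concentrations, giving concentration-response curves.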

[2] = qHTS of pediatric cancer cell lines to identify multiple opportunities for drug repurposing: Primary screen for NB-EBc1 cells (AID 1347095); further: potency means the concentration at half of the fitted maximal effect
Outline: as §1

[3] = qHTS of pediatric cancer cell lines to identify multiple opportunities for drug repurposing: Primary screen for U-2 OS cells (AID 1347096); further: nearly all actives have a fitted effect of over 50% in size
Outline: (§2)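 Cells (500-1,000/well) rested 5 h, then received compounds for 48 h; metabolically active cells were measured by CellTiter-Glo luminescence. Final concentrations spanned up to 46 µM (MIPE, 11-point) or 0.59 nM-46 µM (NPC, 8-point) in primary screens, 11-point in follow-ups.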

[4] = qHTS of pediatric cancer cell lines to identify multiple opportunities for drug repurposing: Primary screen for NB1643 cells (AID 1347099); further: nearly all actives have a fitted effect of over 50% in size; further: potency means the concentration at half of the fitted maximal effect
Outline: as §1

[5] = qHTS of pediatric cancer cell lines to identify multiple opportunities for drug repurposing: Primary screen for LAN-5 cells (AID 1347100); further: potency means the concentration at half of the fitted maximal effect
Outline: as §2

[6] = qHTS of pediatric cancer cell lines to identify multiple opportunities for drug repurposing: Primary screen for BT-12 cells (AID 1347101); further: nearly all actives have a fitted effect of over 25% in size; further: potency means the concentration at half of the fitted maximal effect
Outline: as §2

[7] = qHTS of pediatric cancer cell lines to identify multiple opportunities for drug repurposing: Primary screen for Rh18 cells (AID 1347102); further: nearly all actives have a fitted effect of over 65% in size
Outline: as §2

[8] = qHTS of pediatric cancer cell lines to identify multiple opportunities for drug repurposing: Primary screen for MG 63 (6-TG R) cells (AID 1347105); further: nearly all actives have a fitted effect of over 50% in size
Outline: as §1

[9] = qHTS of pediatric cancer cell lines to identify multiple opportunities for drug repurposing: Primary screen for control Hh wild type fibroblast cells (AID 1347106);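 further: series mostly up to about 46 µM; a drop in luminescence marks cytotoxicity and a rise apparent proliferation; nearly all actives have a fitted effect of over 55% in size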
Outline: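 Viability after 48 h compound treatment at 37C, 500-1,000 cells/well, read as ATP luminescence with CellTiter-Glo. Primary screens used 11-point (MIPE, 0.78 nM-46 µM) or 8-point (NPC, 0.59 nM-46 µM) final concentrations; follow-up screens used 11-point dilutions.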

[10] = qHTS of pediatric cancer cell lines to identify multiple opportunities for drug repurposing: Primary screen for Rh30 cells (AID 1347107); further: series mostly up to about 46 µM; nearly all actives have a fitted effect of over 75% in size
Outline: as §2

[11] = qHTS of pediatric cancer cell lines to identify multiple opportunities for drug repurposing: Primary screen for Rh41 cells (AID 1347108);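 further: series mostly up to about 46 µM; luminescence drop marks cytotoxic hits; nearly all actives have a fitted effect of over 70% in size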
Outline: as §1

[12] = qHTS of pediatric cancer cell lines to identify multiple opportunities for drug repurposing: Primary screen for SK-N-SH cells (AID 1347098); further: nearly all actives have a fitted effect of over 65% in size; further: potency means the concentration at half of the fitted maximal effect
Outline: as §2

[13] = qHTS of pediatric cancer cell lines to identify multiple opportunities for drug repurposing: Primary screen for OHS-50 cells (AID 1347103); further: nearly all actives have a fitted effect of over 40% in size; further: potency means the concentration at half of the fitted maximal effect
Outline: as §2

[14] = qHTS of pediatric cancer cell lines to identify multiple opportunities for drug repurposing: Confirmatory screen for SK-N-MC cells (AID 1347111); conditions: SK-N-MC cell viability;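 further: potency means the concentration at half of the fitted maximal effect; cells exposed to compound for 48 h before the readout; nearly all actives have a fitted effect of over 70% in size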
Outline: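 Seed 500-1,000 cells/well; rest 5 h at 37 degrees C. Pin-transfer compounds, 11-point titration. Incubate 48 h. Add CellTiter-Glo, 15 min RT, read luminescence.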

[15] = qHTS of pediatric cancer cell lines to identify multiple opportunities for drug repurposing: Primary screen for Saos-2 cells (AID 1347097); further: nearly all actives have a fitted effect of over 40% in size; further: potency means the concentration at half of the fitted maximal effect
Outline: as §1

[16] = qHTS of pediatric cancer cell lines to identify multiple opportunities for drug repurposing: Primary screen for RD cells (AID 1347104); further: nearly all actives have a fitted effect of over 55% in size; further: potency means the concentration at half of the fitted maximal effect
Outline: as §1

[17] = qHTS of pediatric cancer cell lines to identify multiple opportunities for drug repurposing: Primary screen for SK-N-MC cells (AID 1347093); further: potency means the concentration at half of the fitted maximal effect
Outline: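 Metabolically active cells were quantified by ATP-dependent luminescence (CellTiter-Glo, 15 min at room temperature) following 48 h treatment. Cells had been plated at 500-1,000 per well and settled for 5 h beforehand.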

[18] = qHTS of pediatric cancer cell lines to identify multiple opportunities for drug repurposing: Confirmatory screen for NB1643 cells (AID 1347109); further: nearly all actives have a fitted effect of over 45% in size
Outline: as §2

[19] = qHTS of pediatric cancer cell lines to identify multiple opportunities for drug repurposing: Confirmatory screen for A673 cells (AID 1347110); further: nearly all actives have a fitted effect of over 65% in size; further: potency means the concentration at half of the fitted maximal effect
Outline: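 A673 cells seeded at 500-1,000 cells/well, rested 5 h, then dosed; primary MIPE 11-point (0.78 nM to 46 µM), NPC (0.59 nM to 46 µM); confirmatory 11-point. CellTiter-Glo luminescence after 48 h.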

[20] = qHTS of pediatric cancer cell lines to identify multiple opportunities for drug repurposing: Primary screen for A673 cells (AID 1347092); further: nearly all actives have a fitted effect of over 45% in size
Outline: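 A673 cells (500-1,000 cells/well in growth media) were pre-incubated 5 h at 37 degrees C, then exposed to compounds for 48 h. Viability was read as CellTiter-Glo luminescence; concentration-response curves came directly from the primary screen.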

COCCCC/C(=N\OCCN)c1ccc(C(F)(F)F)cc1
Potency [1]: inactive
Potency [2]: inactive
Potency [3]: inactive
Potency [4]: inactive
Potency [5]: inactive
Potency [6]: inactive
Potency [7]: inactive
Potency [8]: inactive
outcome [9]: inactive
Potency [10]: inactive
Potency [11]: inactive

O=C(CCCN1CCC(O)(c2cccc(C(F)(F)F)c2)CC1)c1ccc(F)cc1
Potency [1]: inactive
Potency [2]: inactive
Potency [3]: inactive
Potency [12]: inactive
Potency [4]: inactive
Potency [5]: inactive
Potency [8]: inactive
outcome [9]: inactive
Potency [10]: inactive
Potency [11]: inactive

CN(C)CCCN1c2ccccc2Sc2ccc(C(F)(F)F)cc21
Potency [3]: inactive
Potency [6]: 4.9 µM (active)
Potency [13]: 24.6 µM (active)
Potency [8]: inactive
outcome [9]: inactive
Potency [10]: inactive
Potency [11]: inactive
Potency [14]: 26.1 µM (active)

Cc1nc2sccn2c(=O)c1CCN1CCC(=C(c2ccc(F)cc2)c2ccc(F)cc2)CC1
Potency [1]: inactive
Potency [3]: inactive
Potency [4]: inactive
Potency [5]: inactive
Potency [7]: inactive
Potency [13]: 27.6 µM (active)
Potency [8]: inactive
outcome [9]: inactive
Potency [10]: inactive
Potency [11]: inactive

CCCCNc1c(C(=O)OCC)c(C)nc2c1cnn2CC
Potency [1]: inactive
Potency [2]: inactive
Potency [3]: inactive
Potency [15]: 26.6 µM (active)
Potency [4]: inactive
Potency [6]: inactive
Potency [7]: inactive
Potency [13]: 34.7 µM (active)
Potency [16]: inactive
Potency [8]: inactive
outcome [9]: inactive
Potency [10]: inactive
Potency [11]: inactive

COCCOC(=O)C1=C(C)NC(C)=C(C(=O)OC(C)C)C1c1cccc([N+](=O)[O-])c1 (stereo not drawn)
Potency [3]: inactive
Potency [12]: inactive
Potency [4]: inactive
Potency [13]: 24.6 µM (active)
outcome [9]: inactive

c1cc(CN2CCCCC2)cc(OCCCNc2nc3ccccc3s2)c1
Potency [2]: inactive
Potency [12]: 24.4 µM (active)
Potency [4]: inactive
Potency [7]: inactive
Potency [13]: 27.6 µM (active)
Potency [8]: inactive
outcome [9]: inactive
Potency [10]: inactive

CN/C(=C\[N+](=O)[O-])NCCSCc1ccc(CN(C)C)o1
Potency [17]: 0.001 µM (active)
Potency [1]: inactive
Potency [2]: inactive
Potency [3]: inactive
Potency [15]: inactive
Potency [12]: inactive
Potency [4]: 37.6 µM (active)
Potency [5]: inactive
Potency [6]: inactive
Potency [13]: inactive
Potency [8]: inactive
outcome [9]: inactive
Potency [10]: inactive
Potency [18]: inactive
Potency [19]: 5.22 µM (active)
Potency [14]: 11.7 µM (active)

CN1C[C@H](C(=O)N[C@]2(C)O[C@@]3(O)[C@@H]4CCCN4C(=O)[C@H](Cc4ccccc4)N3C2=O)C[C@@H]2c3cccc4[nH]cc(c34)C[C@H]21
Potency [1]: inactive
Potency [2]: inactive
Potency [3]: inactive
Potency [12]: 30.7 µM (active)
Potency [4]: inactive
Potency [5]: inactive
Potency [16]: inactive
Potency [8]: inactive
outcome [9]: inactive
Potency [10]: inactive
Potency [11]: inactive
Potency [18]: inactive
Potency [19]: inactive

COC(=O)C1=C(C)NC(C)=C(C(=O)OCCN(C)Cc2ccccc2)C1c1cccc([N+](=O)[O-])c1 (stereo not drawn)
Potency [15]: 29.9 µM (active)
Potency [12]: 4.33 µM (active)
Potency [4]: 21.1 µM (active)
Potency [13]: 17.4 µM (active)
outcome [9]: inactive
Potency [10]: inactive

CCC(=O)c1ccc2c(c1)N(CCCN(C)C)c1ccccc1S2
Potency [2]: inactive
Potency [3]: inactive
Potency [12]: 34.4 µM (active)
Potency [4]: inactive
Potency [13]: 30.9 µM (active)
Potency [8]: inactive
outcome [9]: inactive
Potency [10]: inactive
Potency [11]: inactive

COC(=O)C1=C(C)NC(C)=C(C(=O)OC(C)(C)CN(C)CCC(c2ccccc2)c2ccccc2)C1c1cccc([N+](=O)[O-])c1 (stereo not drawn)
Potency [17]: 13.3 µM (active)
Potency [5]: 18.8 µM (active)
Potency [13]: 12.3 µM (active)
Potency [8]: inactive
outcome [9]: inactive

COC(=O)[C@H]1[C@H]2C[C@@H]3c4[nH]c5cc(OC)ccc5c4CCN3C[C@H]2C[C@@H](OC(=O)c2cc(OC)c(OC)c(OC)c2)[C@@H]1OC
Potency [1]: inactive
Potency [2]: inactive
Potency [3]: inactive
Potency [15]: 23.7 µM (active)
Potency [4]: inactive
Potency [5]: inactive
outcome [9]: inactive
Potency [10]: inactive

COc1cc2c(cc1OC)-c1cc(=Nc3c(C)cc(C)cc3C)n(C)c(=O)n1CC2
Potency [17]: 4.22 µM (active)
Potency [3]: inactive
Potency [7]: inactive
Potency [13]: 21.9 µM (active)
Potency [16]: 23.7 µM (active)
outcome [9]: inactive
Potency [10]: inactive

CCNC(=O)N1CCN(CCCC(c2ccc(F)cc2)c2ccc(F)cc2)CC1
Potency [20]: inactive
Potency [2]: inactive
Potency [3]: inactive
Potency [15]: inactive
Potency [12]: 30.7 µM (active)
Potency [4]: inactive
Potency [5]: inactive
Potency [7]: inactive
Potency [16]: inactive
Potency [8]: inactive
outcome [9]: inactive
Potency [10]: inactive

CCCC(C(=O)OCCN(CC)CC)(c1ccccc1)c1ccccc1
Potency [1]: 30.9 µM (active)
Potency [15]: 26.6 µM (active)
Potency [12]: 19.4 µM (active)
Potency [5]: inactive
Potency [13]: 30.9 µM (active)
Potency [16]: 29.9 µM (active)
outcome [9]: inactive

Cc1ccc(Cl)c(Nc2ccccc2C(=O)O)c1Cl
Potency [20]: inactive
Potency [1]: inactive
Potency [3]: inactive
Potency [5]: inactive
Potency [6]: inactive
Potency [7]: inactive
Potency [13]: inactive
Potency [16]: inactive
outcome [9]: inactive
Potency [10]: inactive
Potency [11]: inactive

CN(C)CC/C=C1\c2ccccc2COc2ccccc21
Potency [17]: inactive
Potency [1]: inactive
Potency [2]: inactive
Potency [3]: inactive
Potency [4]: inactive
Potency [5]: inactive
Potency [8]: inactive
outcome [9]: inactive
Potency [10]: inactive

COc1ccc2c(c1OC)C(=O)O[C@@H]2[C@H]1c2c(cc3c(c2OC)OCO3)CCN1C
Potency [1]: inactive
Potency [3]: inactive
Potency [4]: inactive
Potency [7]: inactive
Potency [13]: inactive
Potency [16]: inactive
Potency [8]: inactive
outcome [9]: inactive
Potency [10]: inactive
Potency [11]: inactive

COc1cc(C(=O)OCCCN2CCCN(CCCOC(=O)c3cc(OC)c(OC)c(OC)c3)CC2)cc(OC)c1OC
Potency [17]: inactive
Potency [2]: inactive
Potency [3]: inactive
Potency [15]: inactive
Potency [12]: inactive
Potency [4]: inactive
Potency [7]: inactive
Potency [8]: inactive
outcome [9]: inactive
Potency [10]: inactive
Potency [11]: inactive

COC(=O)[C@@H](N)Cc1ccc(O)c(O)c1
Potency [20]: inactive
Potency [1]: inactive
Potency [2]: inactive
Potency [3]: inactive
Potency [12]: inactive
Potency [4]: inactive
Potency [5]: inactive
Potency [6]: inactive
Potency [13]: inactive
Potency [16]: inactive
Potency [8]: inactive
outcome [9]: inactive
Potency [10]: inactive
Potency [11]: inactive

Nc1nc(N)c2nc(-c3ccccc3)c(N)nc2n1
Potency [17]: 0.531 µM (active)
Potency [1]: 13.8 µM (active)
Potency [2]: 8.41 µM (active)
Potency [4]: inactive
Potency [5]: 13.3 µM (active)
Potency [6]: 13.8 µM (active)
Potency [7]: inactive
Potency [16]: 23.7 µM (active)
Potency [8]: inactive
outcome [9]: inactive
Potency [11]: inactive
Potency [14]: 3.69 µM (active)

CC(C)(C)c1ccc(C(=O)CCCN2CCC(OC(c3ccccc3)c3ccccc3)CC2)cc1
Potency [17]: 21.1 µM (active)
Potency [1]: 27.6 µM (active)
Potency [15]: 26.6 µM (active)
Potency [12]: inactive
Potency [6]: 19.5 µM (active)
Potency [13]: 15.5 µM (active)
Potency [16]: 21.1 µM (active)
outcome [9]: inactive
